# Test results published in the supplement of paper PMC11732987, “Enantioselective OTUD7B fragment discovery through chemoproteomics screening and high-throughput optimisation” (Communications Chemistry, 2025).
# A number with no mark means an inactive call.
# Key:
# Assay in all cases: log2 ratio of Biotin-Ahx-Ub-VS probe labelling (fragment/DMSO); higher = less target engagement (more negative = stronger competition), active = hit call of the paper (q ≤ 0.05, log2 ratio ≤ -1)
# Settings in all cases: compound concentration: 200 uM; treatment time: 3 h
# [1] = biological target: UniProt O00507
# How it was run: (§1)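 Average log2 ratios of fragment over vehicle were obtained by unpaired t-test from global-median-normalised Spectronaut label-free quantities. Proteins with ≥2 unique peptides were included. HEK293T lysate (495 µg per sample) was treated in triplicate with fragment at 200 µM or vehicle for 3 h, then with Biotin-Ahx-Ub-VS at 0.5 µM final for 1 h, and labelled DUBs were NeutrAvidin-enriched and run by diaPASEF LC-MS/MS.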
# [2] = biological target: UniProt P51784
# How it was run: as §1
# [3] = biological target: T1, UniProt Q5T2D3
# T1 sequence (whole entry): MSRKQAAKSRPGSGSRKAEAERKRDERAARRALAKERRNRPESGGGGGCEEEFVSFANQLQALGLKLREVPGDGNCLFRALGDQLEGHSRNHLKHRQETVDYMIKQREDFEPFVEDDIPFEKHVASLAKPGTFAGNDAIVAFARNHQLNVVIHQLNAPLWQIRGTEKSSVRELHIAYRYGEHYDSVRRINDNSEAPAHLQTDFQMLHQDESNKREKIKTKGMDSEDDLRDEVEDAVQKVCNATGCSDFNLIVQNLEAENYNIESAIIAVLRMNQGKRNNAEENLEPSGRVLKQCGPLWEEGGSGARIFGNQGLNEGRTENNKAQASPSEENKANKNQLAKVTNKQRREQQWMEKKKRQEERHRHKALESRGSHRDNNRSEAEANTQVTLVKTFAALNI
# How it was run: as §1
# [4] = biological target: T2, UniProt Q8TE49
# T2 sequence (whole entry): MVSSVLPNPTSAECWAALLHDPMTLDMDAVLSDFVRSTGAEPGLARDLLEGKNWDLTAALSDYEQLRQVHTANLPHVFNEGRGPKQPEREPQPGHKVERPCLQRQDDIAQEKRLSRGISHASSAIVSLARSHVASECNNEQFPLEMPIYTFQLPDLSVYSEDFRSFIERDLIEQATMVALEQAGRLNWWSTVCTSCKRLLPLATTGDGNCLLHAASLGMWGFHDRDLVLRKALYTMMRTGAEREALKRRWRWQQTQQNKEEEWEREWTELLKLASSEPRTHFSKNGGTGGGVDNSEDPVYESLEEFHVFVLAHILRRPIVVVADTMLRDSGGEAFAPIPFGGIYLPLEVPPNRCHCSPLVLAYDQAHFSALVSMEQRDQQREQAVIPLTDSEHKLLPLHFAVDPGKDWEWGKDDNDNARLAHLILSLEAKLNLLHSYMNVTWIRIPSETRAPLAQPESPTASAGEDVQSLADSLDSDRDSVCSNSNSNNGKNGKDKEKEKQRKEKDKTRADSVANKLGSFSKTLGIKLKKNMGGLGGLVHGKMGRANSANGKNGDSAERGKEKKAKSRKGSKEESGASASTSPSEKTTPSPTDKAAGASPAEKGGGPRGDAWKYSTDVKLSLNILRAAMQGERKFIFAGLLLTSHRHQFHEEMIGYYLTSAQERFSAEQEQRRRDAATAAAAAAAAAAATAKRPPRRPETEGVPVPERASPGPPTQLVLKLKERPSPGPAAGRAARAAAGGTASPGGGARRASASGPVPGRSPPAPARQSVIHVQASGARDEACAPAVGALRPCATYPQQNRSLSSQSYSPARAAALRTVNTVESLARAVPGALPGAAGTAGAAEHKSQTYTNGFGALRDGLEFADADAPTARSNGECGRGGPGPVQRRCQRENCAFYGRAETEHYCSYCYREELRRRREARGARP
# How it was run: as §1
# [5] = biological target: T3, UniProt Q9P2H5
# T3 sequence (whole entry): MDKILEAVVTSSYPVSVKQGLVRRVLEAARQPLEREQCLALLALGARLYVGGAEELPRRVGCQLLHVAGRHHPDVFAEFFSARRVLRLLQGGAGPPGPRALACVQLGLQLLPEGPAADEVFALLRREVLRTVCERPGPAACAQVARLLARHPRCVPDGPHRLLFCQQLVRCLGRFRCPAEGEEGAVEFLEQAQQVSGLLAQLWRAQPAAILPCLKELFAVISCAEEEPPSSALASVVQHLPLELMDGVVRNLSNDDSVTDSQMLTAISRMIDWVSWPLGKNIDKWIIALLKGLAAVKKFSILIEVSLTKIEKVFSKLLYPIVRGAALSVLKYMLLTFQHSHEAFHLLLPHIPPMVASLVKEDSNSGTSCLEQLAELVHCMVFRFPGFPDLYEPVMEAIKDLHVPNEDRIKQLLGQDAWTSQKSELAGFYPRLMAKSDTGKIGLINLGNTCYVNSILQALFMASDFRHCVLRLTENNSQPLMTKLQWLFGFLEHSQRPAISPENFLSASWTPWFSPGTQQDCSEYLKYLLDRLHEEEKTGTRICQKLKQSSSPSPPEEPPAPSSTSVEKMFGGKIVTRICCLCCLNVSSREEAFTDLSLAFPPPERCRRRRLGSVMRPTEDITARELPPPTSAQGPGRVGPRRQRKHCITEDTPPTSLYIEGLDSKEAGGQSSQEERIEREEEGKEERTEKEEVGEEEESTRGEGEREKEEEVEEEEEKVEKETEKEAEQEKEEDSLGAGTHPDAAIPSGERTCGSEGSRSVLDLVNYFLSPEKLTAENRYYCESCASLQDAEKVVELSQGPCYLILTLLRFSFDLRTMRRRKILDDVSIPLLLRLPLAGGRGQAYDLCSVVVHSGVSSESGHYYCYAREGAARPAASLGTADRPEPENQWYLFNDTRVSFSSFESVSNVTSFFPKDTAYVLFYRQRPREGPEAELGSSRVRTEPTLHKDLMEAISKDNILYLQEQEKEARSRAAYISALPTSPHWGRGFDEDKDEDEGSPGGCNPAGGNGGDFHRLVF
# How it was run: as §1
# [6] = biological target: T4, UniProt Q9UGI0
# T4 sequence (whole entry): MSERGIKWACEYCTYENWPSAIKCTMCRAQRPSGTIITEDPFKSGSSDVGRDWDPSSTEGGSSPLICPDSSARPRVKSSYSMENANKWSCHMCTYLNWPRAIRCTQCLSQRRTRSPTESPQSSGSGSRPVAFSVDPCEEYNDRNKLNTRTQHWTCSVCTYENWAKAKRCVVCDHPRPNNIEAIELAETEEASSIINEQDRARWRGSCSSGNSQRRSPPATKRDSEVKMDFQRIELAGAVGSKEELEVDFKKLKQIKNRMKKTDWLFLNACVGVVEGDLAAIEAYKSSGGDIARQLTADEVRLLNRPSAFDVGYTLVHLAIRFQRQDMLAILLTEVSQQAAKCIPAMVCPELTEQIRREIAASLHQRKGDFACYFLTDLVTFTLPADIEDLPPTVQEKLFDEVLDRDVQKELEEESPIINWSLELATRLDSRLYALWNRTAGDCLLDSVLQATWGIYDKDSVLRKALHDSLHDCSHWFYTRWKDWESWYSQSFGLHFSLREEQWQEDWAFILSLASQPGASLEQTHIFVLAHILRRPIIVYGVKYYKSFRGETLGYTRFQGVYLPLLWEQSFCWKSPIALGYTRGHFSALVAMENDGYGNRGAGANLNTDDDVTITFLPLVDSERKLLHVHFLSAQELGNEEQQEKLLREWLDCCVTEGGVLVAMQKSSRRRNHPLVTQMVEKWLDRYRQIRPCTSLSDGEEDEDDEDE
# How it was run: as §1
# [7] = biological target: T5, YOD1 (UniProt Q5VVQ6)
# T5 sequence (whole entry): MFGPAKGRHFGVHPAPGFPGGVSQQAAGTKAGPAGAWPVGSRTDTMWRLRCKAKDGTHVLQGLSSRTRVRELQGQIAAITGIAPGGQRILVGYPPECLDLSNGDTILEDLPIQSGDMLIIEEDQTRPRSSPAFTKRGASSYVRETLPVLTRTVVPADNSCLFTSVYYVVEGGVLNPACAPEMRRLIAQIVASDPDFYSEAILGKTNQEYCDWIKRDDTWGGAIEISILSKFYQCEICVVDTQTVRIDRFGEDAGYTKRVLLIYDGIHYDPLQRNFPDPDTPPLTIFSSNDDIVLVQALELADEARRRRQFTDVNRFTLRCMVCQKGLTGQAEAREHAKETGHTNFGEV
# How it was run: as §1
# Chain of UniProt P51784 (P51784 whole entry): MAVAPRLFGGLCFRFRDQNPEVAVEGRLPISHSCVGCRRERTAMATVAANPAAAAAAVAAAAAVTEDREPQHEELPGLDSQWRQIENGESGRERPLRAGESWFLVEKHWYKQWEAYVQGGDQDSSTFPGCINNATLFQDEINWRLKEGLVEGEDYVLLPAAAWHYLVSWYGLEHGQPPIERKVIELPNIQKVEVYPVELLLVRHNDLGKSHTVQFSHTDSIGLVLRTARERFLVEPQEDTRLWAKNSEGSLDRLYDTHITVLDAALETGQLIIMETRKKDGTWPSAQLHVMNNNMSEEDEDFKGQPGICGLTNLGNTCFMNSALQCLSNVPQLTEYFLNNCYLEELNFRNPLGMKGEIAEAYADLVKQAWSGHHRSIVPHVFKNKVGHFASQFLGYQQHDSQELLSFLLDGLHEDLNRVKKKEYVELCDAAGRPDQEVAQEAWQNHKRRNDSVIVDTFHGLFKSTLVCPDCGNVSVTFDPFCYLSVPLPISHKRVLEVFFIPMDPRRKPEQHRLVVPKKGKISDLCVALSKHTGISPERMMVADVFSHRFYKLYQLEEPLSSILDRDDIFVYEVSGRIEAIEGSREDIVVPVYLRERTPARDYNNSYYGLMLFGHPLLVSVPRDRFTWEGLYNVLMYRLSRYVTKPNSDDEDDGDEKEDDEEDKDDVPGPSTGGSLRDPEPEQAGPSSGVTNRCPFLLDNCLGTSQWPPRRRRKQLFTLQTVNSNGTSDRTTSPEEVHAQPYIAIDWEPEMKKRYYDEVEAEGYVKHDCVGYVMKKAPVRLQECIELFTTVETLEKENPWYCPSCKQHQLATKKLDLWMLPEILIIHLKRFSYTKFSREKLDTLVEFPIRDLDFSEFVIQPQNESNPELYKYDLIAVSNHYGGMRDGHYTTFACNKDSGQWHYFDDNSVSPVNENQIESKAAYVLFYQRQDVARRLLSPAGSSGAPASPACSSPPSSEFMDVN
# Chain of UniProt O00507 (O00507 whole entry, the tested form may be a part): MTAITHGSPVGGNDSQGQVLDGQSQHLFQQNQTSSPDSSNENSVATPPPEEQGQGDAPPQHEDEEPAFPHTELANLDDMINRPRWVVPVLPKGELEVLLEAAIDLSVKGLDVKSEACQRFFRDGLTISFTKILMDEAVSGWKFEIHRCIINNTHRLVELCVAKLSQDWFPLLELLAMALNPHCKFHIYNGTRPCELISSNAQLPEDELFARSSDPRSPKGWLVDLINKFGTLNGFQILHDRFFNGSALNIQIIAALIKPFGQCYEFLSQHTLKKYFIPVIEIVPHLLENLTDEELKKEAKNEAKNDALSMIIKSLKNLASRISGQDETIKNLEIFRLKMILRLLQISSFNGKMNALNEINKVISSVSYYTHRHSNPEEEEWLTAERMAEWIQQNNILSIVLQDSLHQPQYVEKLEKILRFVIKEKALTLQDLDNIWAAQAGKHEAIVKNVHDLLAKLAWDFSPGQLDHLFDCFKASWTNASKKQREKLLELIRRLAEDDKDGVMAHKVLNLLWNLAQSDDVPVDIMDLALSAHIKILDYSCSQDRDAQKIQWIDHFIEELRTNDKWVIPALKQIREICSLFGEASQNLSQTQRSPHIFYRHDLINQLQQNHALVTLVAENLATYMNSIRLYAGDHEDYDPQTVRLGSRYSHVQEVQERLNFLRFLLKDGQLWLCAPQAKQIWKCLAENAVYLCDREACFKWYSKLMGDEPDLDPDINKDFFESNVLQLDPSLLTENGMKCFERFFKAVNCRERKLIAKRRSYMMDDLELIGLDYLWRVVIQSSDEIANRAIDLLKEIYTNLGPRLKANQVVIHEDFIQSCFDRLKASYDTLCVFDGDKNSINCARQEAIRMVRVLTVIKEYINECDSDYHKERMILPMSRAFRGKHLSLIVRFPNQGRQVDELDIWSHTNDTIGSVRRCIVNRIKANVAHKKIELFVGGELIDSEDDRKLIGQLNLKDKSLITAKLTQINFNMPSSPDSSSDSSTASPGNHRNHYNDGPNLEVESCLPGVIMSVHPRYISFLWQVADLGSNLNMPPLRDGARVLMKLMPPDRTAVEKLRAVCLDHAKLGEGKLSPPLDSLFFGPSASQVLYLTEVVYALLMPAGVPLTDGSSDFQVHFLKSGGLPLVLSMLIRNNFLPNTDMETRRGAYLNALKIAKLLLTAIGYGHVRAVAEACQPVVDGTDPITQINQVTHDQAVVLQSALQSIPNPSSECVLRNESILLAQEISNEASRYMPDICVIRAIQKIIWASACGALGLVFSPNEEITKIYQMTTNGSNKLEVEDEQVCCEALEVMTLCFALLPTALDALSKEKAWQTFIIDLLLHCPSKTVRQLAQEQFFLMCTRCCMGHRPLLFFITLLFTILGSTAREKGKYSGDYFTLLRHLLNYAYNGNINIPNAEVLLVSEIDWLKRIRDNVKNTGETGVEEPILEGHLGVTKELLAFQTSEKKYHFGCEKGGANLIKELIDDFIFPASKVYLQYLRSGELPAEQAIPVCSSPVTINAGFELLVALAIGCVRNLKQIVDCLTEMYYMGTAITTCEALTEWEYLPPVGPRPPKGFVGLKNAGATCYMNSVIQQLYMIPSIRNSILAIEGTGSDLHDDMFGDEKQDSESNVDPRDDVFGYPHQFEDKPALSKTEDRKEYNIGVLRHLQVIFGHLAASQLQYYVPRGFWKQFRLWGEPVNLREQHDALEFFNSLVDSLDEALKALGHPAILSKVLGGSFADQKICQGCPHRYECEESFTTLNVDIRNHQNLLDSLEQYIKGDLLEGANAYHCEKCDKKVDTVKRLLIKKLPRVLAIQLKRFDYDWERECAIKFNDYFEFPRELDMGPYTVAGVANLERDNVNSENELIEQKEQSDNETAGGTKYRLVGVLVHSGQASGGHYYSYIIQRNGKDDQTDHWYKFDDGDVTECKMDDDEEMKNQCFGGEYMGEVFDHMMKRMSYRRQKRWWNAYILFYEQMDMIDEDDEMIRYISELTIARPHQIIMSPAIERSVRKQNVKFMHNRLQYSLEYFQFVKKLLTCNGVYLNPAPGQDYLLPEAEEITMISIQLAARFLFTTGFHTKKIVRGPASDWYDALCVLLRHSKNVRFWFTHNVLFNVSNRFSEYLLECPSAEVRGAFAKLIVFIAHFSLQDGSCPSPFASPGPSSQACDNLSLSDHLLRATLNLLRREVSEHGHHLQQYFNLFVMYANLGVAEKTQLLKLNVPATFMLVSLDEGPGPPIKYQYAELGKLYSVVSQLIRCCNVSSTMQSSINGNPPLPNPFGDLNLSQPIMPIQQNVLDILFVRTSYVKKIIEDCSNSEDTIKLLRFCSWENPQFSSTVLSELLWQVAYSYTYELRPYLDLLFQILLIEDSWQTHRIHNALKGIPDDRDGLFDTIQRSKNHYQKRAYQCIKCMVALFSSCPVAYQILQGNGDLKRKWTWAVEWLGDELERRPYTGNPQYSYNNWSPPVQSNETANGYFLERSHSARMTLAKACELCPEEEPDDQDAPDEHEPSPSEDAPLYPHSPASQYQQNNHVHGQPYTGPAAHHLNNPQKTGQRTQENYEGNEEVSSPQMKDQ
SMILES,log2 ratio of Biotin-Ahx-Ub-VS probe labelling [1],log2 ratio of Biotin-Ahx-Ub-VS probe labelling [2],log2 ratio of Biotin-Ahx-Ub-VS probe labelling [3],log2 ratio of Biotin-Ahx-Ub-VS probe labelling [4],log2 ratio of Biotin-Ahx-Ub-VS probe labelling [5],log2 ratio of Biotin-Ahx-Ub-VS probe labelling [6],log2 ratio of Biotin-Ahx-Ub-VS probe labelling [7]
O=C(CCl)Nc1ccccc1C(F)(F)F,-0.463,-0.127,-0.319,-0.411,0.0663,-0.466,-0.621
CNC(=O)C1(NC(=O)CCl)CCCCC1,0.215,0.188,-0.364,-0.591,-0.0698,0.0155,-0.0513
Cc1ccc(N(C(=O)CCl)C2C=CS(=O)(=O)C2)cc1 (centres undefined),0.428,0.0438,0.136,-0.0818,-0.196,-0.0234,0.412
NC(=O)C(Cc1ccccc1)NC(=O)CCl (centres undefined),0.191,-0.0194,-0.105,-0.102,-0.193,-0.398,0.0228
Cc1nc(CC2CCN(C(=O)CCl)CC2)no1,-0.771,-0.658,-0.786,-1.04 (active),-0.59,-0.834,-0.679
Cl.O=C(CN1CCN(C(=O)CCl)CC1)Nc1ccc(F)cc1,0.543,0.0839,-0.013,-0.19,-0.164,-0.166,0.204
COc1ccc(C2CCCN2C(=O)CCl)c(OC)c1 (centres undefined),0.129,-0.237,-0.139,-0.514,-0.249,-0.113,-0.0199
Cc1cccn2cc(CCNC(=O)CCl)nc12.Cl,-0.143,-0.122,-0.0486,-0.332,-0.379,-0.18,-0.095
O=C(CCl)NC1CCC2(CC1)OCCO2,-0.379,-0.104,-0.473,-0.565,-0.399,-0.544,-0.297
Cc1ccc(CC(CO)CNC(=O)CCl)cc1 (centres undefined),-0.3,-0.172,-0.293,-0.933,-0.149,-0.929,-0.164
O=C(O)C1Cc2ccccc2CN1C(=O)CCl (centres undefined),-0.298,-0.0646,-0.268,-0.664,-0.394,-0.642,-0.0629
COc1ccc(-c2csc(NC(=O)CCl)n2)cc1,-0.576,-0.0937,-0.257,-0.479,-0.528,-2.09 (active),-0.00199
Cc1nnc(C(NC(=O)CCl)c2ccccc2)n1C (centres undefined),1.12,0.68,0.343,0.469,0.372,0.693,0.747
O=C(CCl)N(C1CCCC1)C1CCS(=O)(=O)C1 (centres undefined),0.335,-0.112,-0.128,-0.372,-0.386,-0.121,0.15
O=C(CCl)N1CCC[C@@H]1c1ccon1,-0.592,-0.16,-0.395,-0.398,-0.248,-0.626,-0.749
O=C(CCl)N1CCC(OCc2ccccc2F)CC1,-0.226,0.146,-0.173,-0.355,0.097,-0.394,0.135
COc1cccc(CN(C)C(=O)CCl)c1,-0.462,-0.179,-0.0411,-0.149,0.258,-1.23 (active),0.0172
